Measurements taken from PubChem BioAssay (NCI).
The panel holds about 79,000 compounds, 15% with a hit somewhere; the sample as a whole holds those more often. Unmarked numbers belong to inactive results. Calls of active or inactive are those of the source. No stated cut-off is given here; in the data, active means growth inhibition above about 70%; inactive means the rest.

Assay: NCI Yeast Anticancer Drug Screen. Data for the cln2 rad14 strain (AID 165);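 further: 0% = growth equal to vehicle treated cultures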
Conditions: S. cerevisiae cln2 rad14 strain, at 50.0 µM (retest, dose inferred, filed as 5.0), active compounds read high
In short: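 The screen exposed genetically defined yeast (cln2 rad14) to test compounds and scored growth inhibition relative to vehicle-treated controls.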

SMILES	growth inhibition
COc1ccc2nc3cccc([N+](=O)[O-])c3c(NCCNCCN(C)C)c2c1	99% (active)
Cc1cccc(/C=N/NC(=S)NC2CCCCC2)n1	20%
COC(=O)C(=O)c1c(-c2ccc(Cl)c(Cl)c2)[nH]c2[nH]n(-c3ccccc3)c(=O)c2c1=O	81% (active)
c1ccc([P+](CCN2Cc3ccccc3C2)(c2ccccc2)c2ccccc2)cc1	25%
Cc1cc(C)c2[s+]snc2c1	19%
CC(C)(Br)C(=O)/C=C/c1ccccc1	87% (active)
Cc1ccc(S(=O)(=O)NC(=O)C2C(=O)CC3(CCCCC3)CC2=O)cc1	-1%
NC(=S)N1N=C2c3ccccc3CC[C@H]2[C@@H]1c1ccc(Cl)cc1	91% (active)
O=[N+]([O-])/C=C/c1cc2ccc3ccccc3c2[nH]1	83% (active)
O=C1C(=C2CCCC2)CCC1CN1CCCCC1 (stereo unspecified)	14%
OC(CC(O)(C(F)(F)F)C(F)(F)F)c1ccc(C(O)CC(O)(C(F)(F)F)C(F)(F)F)cc1 (stereo unspecified)	100% (active)
COc1cc2c(cc1OC)[C@@H](Nc1ccc(C#N)cc1)C1COC(=O)[C@@H]1C2c1cc(OC)c(O)c(OC)c1 (stereo partly specified)	91% (active)
O=c1cccccc1[O-].O=c1cccccc1[O-].O=c1cccccc1[O-].[Eu+3]	5%
O=C1c2ccccc2C(=O)c2sc(Nc3ccccc3Cl)nc21	99% (active)
NC(CCCCCCCCCCCCC(N)C(=O)c1ccccc1)C(=O)c1ccccc1 (stereo unspecified)	92% (active)
CC1=C(C)C(=O)C2=C(OCCO2)C1=O	29%
